The supplement of paper PMC6658780
Where a name gives a salt, the structure may show the parent alone. ± gives the standard deviation of the averaged measurements.

These compounds were tested on Escherichia coli ATCC BAA-2469 (assay: percent growth inhibition of drug + antibiotic vs DMSO control; higher = more growth inhibition). Conditions: antibiotic (0.125x MIC): ciprofloxacin; 7 µM.
Description: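 Prestwick drugs tested at 20 uM and 7 uM with an antibiotic at 0.125x MIC (16 mg/L when MIC >128 mg/L) against E. coli ATCC BAA-2469 (NDM-1) in CAMHB, 384-well plates, duplicate runs. Percent growth inhibition was computed from OD600 (24 h minus 0 h) relative to DMSO wells. Drug + DMSO-only wells are also given. […]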

Structure (SMILES)	percent growth inhibition
O=C([O-])c1ccccc1-c1c2cc(Br)c(=O)cc-2oc2[c]([Hg+])c([O-])c(Br)cc12.[Na+].[Na+].[OH-] [Merbromin]	0.00817 ± 2.1%
NCC1(CC(=O)O)CCCCC1 [Gabapentin]	4.43 ± 4.2%

Same assay, conditions: antibiotic (0.125x MIC): ciprofloxacin; 20 µM

Structure (SMILES)	percent growth inhibition
NCC1(CC(=O)O)CCCCC1 [Gabapentin]	9.67 ± 14%

Same assay, conditions: antibiotic (0.125x MIC): gentamicin; 7 µM

Structure (SMILES)	percent growth inhibition
C[C@]12CC[C@H](O)C[C@@H]1CC[C@@H]1[C@@H]2CC[C@]2(C)C(=O)CC[C@@H]12 [Epiandrosterone]	0.433 ± 1.2%
O=C(CCCN1CCC2(CC1)C(=O)NCN2c1ccccc1)c1ccc(F)cc1 [Spiperone]	7.21 ± 1%

Same assay, conditions: antibiotic (0.125x MIC): meropenem; 7 µM

Structure (SMILES)	percent growth inhibition
O=C([O-])c1ccccc1-c1c2cc(Br)c(=O)cc-2oc2[c]([Hg+])c([O-])c(Br)cc12.[Na+].[Na+].[OH-] [Merbromin]	0.439 ± 4%
NCC1(CC(=O)O)CCCCC1 [Gabapentin]	-2.95 ± 1.7%

Same assay, conditions: antibiotic (0.125x MIC): meropenem; 20 µM

Structure (SMILES)	percent growth inhibition
Oc1cc(Cl)ccc1Oc1ccc(Cl)cc1Cl [Triclosan]	97 ± 4.5%
CN1[C@@H]2CC[C@H]1C[C@@H](OC(=O)C(CO)c1ccccc1)C2 (some centres undefined) [Atropine sulfate monohydrate]	0.268 ± 1.2%
